Read-out in assay [1]: TIMP metallopeptidase inhibitor 1 (TIMP1), TIMP1 (gene 7076)
The assay is described as follows: BSK_hDFCGF_TIMP1: BioMAP Diversity Plus: hDFCGF Assay for TIMP metallopeptidase inhibitor 1 (TIMP1) Biomarker Activity (AID 2283062). Conditions: primary human foreskin fibroblasts; actives raise or lower the signal. In outline:
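Primary human foreskin fibroblasts in the hDFCGF system were dosed with compound for 24 h, then TIMP-1 was measured by ELISA. Activity was fitted bidirectionally relative to DMSO control; parallel SRB staining assessed cytotoxicity.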

Read-out in assay [2]: Monokine induced gamma interferon (MIG), CXCL9 (gene 4283)
The assay is described as follows: BSK_hDFCGF_MIG: BioMAP Diversity Plus: hDFCGF Assay for Monokine induced gamma interferon (MIG) Biomarker Activity (AID 2283063). Conditions: primary human foreskin fibroblasts; actives raise or lower the signal. In outline: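 ELISA read-out of MIG from primary human dermal fibroblasts 24 h post-dosing. Gain or loss of signal fitted bidirectionally, DMSO as baseline.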

Read-out in assay [3]: Matrix Metallopeptidase 1 (MMP1), MMP1 (gene 4312)
The assay is described as follows: BSK_hDFCGF_MMP1: BioMAP Diversity Plus: hDFCGF Assay for Matrix Metallopeptidase 1 (MMP1) Biomarker Activity (AID 2283064). Conditions: primary human foreskin fibroblasts; actives raise or lower the signal. In outline: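 hDFCGF primary fibroblasts (human foreskin); chemical added; 24 h; MMP1 by ELISA; bidirectional fit vs DMSO.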

Read-out in assay [4]: Vascular cell adhesion molecule 1 (VCAM1), VCAM1 (gene 7412)
The assay is described as follows: BSK_hDFCGF_VCAM1: BioMAP Diversity Plus: hDFCGF Assay for Vascular cell adhesion molecule 1 (VCAM1) Biomarker Activity (AID 2283065).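 As to AC50: VCAM-1 protein level quantified by ELISA after 24 h chemical exposure.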 Particulars: primary human foreskin fibroblasts; actives raise or lower the signal. The method in brief:
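Primary human foreskin fibroblasts (hDFCGF system) were dosed with chemical and VCAM-1 was measured by ELISA 24 h later. Bidirectional curve fitting used DMSO as negative control and activity baseline.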

Read-out in assay [5]: Plasminogen activator inhibitor-1 (PAI1), SERPINE1 (gene 5054)
The experiment in a line: BSK_hDFCGF_PAI1: BioMAP Diversity Plus: hDFCGF Assay for Plasminogen activator inhibitor-1 (PAI1) Biomarker Activity (AID 2283066). Conditions: primary human foreskin fibroblasts; actives raise or lower the signal. In outline:
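Primary dermal fibroblasts (human foreskin), hDFCGF system; compound 24 h; PAI-1 by ELISA; bidirectional fit vs DMSO control.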

Read-out in assay [6]: Intercellular Adhesion Molecule 1 (ICAM1), ICAM1 (gene 3383)
The assay is described as follows: BSK_KF3CT_ICAM1: BioMAP Diversity Plus: KF3CT Assay for Intercellular Adhesion Molecule 1 (ICAM1) Biomarker Activity (AID 2283067). Particulars: primary human keratinocytes with fibroblasts; actives raise or lower the signal. The method in brief:
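Human keratinocyte plus foreskin fibroblast primary co-culture was exposed to chemical for 24 h. ICAM-1 was then quantified by ELISA, and the data were fit bidirectionally against DMSO as the negative control and baseline.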

Read-out in assay [7]: Interferon-gamma inducible Protein 10 (IP10), CXCL10 (gene 3627)
The assay is described as follows: BSK_KF3CT_IP10: BioMAP Diversity Plus: KF3CT Assay for Interferon-gamma inducible Protein 10 (IP10) Biomarker Activity (AID 2283068). Conditions: primary human keratinocytes with fibroblasts; actives raise or lower the signal. In outline:
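Human keratinocyte plus foreskin fibroblast primary co-culture exposed to test chemical for 24 h; IP-10 measured by ELISA. Concentration-response fitted bidirectionally against DMSO control as baseline.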

Assay [8] is described as follows: BSK_KF3CT_SRB: Viability Assessment in the BioMAP Diversity Plus: KF3CT Assay (AID 2283069).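 Also: total protein by sulforhodamine B staining as a cytotoxicity measure; read 24 h after compound addition; fitted for both signal gain and loss against DMSO baseline.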 Particulars: primary human keratinocytes with fibroblasts. The method in brief:
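Keratinocytes co-cultured with foreskin fibroblasts (human primary); chemical added, 24 h; fix 10% TCA, stain 0.1% SRB, A560. Bidirectional fit vs DMSO.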

Read-out in assay [9]: Interleukin-1 alpha (IL1a), IL1A (gene 3552)
The assay is described as follows: BSK_KF3CT_IL1a: BioMAP Diversity Plus: KF3CT Assay for Interleukin-1 alpha (IL1a) Biomarker Activity (AID 2283070). Particulars: primary human keratinocytes with fibroblasts; actives raise or lower the signal. The method in brief: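 Chemicals were dosed onto co-cultured human keratinocytes and foreskin fibroblasts, IL-1a was quantified by ELISA at 24 h, and activity was fitted in both directions relative to DMSO controls.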

Read-out in assay [10]: TIMP metallopeptidase inhibitor 2 (TIMP2), TIMP2 (gene 7077)
The experiment in a line: BSK_KF3CT_TIMP2: BioMAP Diversity Plus: KF3CT Assay for TIMP metallopeptidase inhibitor 2 (TIMP2) Biomarker Activity (AID 2283071). Conditions: primary human keratinocytes with fibroblasts; actives raise or lower the signal. The method in brief:
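Cells: human keratinocytes co-cultured with foreskin fibroblasts. Treat with chemical, 24 h. Measure TIMP-2 by ELISA; fit curves bidirectionally vs DMSO baseline.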

Read-out in assay [11]: Transforming growth factor beta 1 (TGFb1), TGFB1 (gene 7040)
The assay is described as follows: BSK_KF3CT_TGFb1: BioMAP Diversity Plus: KF3CT Assay for Transforming growth factor beta 1 (TGFb1) Biomarker Activity (AID 2283072). Conditions: primary human keratinocytes with fibroblasts; actives raise or lower the signal. In outline:
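Primary human skin cells (keratinocytes, foreskin fibroblasts) were co-cultured, exposed to test chemical and sampled at 24 h. TGF-b1 levels were measured by ELISA and fitted bidirectionally relative to DMSO.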

Read-out in assay [12]: C-C motif chemokine 2 (Homo sapiens) (UniProt P13500)
The assay is described as follows: BSK_KF3CT_MCP1: BioMAP Diversity Plus: KF3CT Assay for Monocyte Chemoattractant Protein 1 (MCP1/CCL2) Biomarker Activity (AID 2283073). Conditions: primary human keratinocytes with fibroblasts; actives raise or lower the signal. The method in brief: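 Human keratinocyte plus foreskin fibroblast primary co-culture exposed to chemical for 24 h. MCP-1 levels measured by ELISA. Bidirectional curve fitting relative to DMSO negative control as baseline.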

Read-out in assay [13]: Matrix Metallopeptidase 9 (MMP9), MMP9 (gene 4318)
The assay is described as follows: BSK_KF3CT_MMP9: BioMAP Diversity Plus: KF3CT Assay for Matrix Metallopeptidase 9 (MMP9) Biomarker Activity (AID 2283074). Conditions: primary human keratinocytes with fibroblasts; actives raise or lower the signal. In outline: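 Human keratinocyte/foreskin fibroblast co-culture; compound added; 24 h; MMP-9 by ELISA; bidirectional fit vs DMSO baseline.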

Read-out in assay [14]: urokinase plasminogen activator (uPA), PLAU (gene 5328)
The experiment in a line: BSK_KF3CT_uPA: BioMAP Diversity Plus: KF3CT Assay for urokinase plasminogen activator (uPA) Biomarker Activity (AID 2283075). Particulars: primary human keratinocytes with fibroblasts; actives raise or lower the signal. The method in brief:
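ELISA readout of uPA, analyzed for signal gain or loss relative to DMSO, from a human primary keratinocyte–foreskin fibroblast co-culture measured 24 h after chemical treatment.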

Read-out in assay [15]: CD40, CD40 (gene 958)
The assay is described as follows: BSK_LPS_CD40: BioMAP Diversity Plus: LPS Assay for CD40 Biomarker Activity (AID 2283076). Particulars: primary human HUVEC with PBMC; actives raise or lower the signal. The method in brief: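 Primary human umbilical vein endothelial cells co-cultured with peripheral blood mononuclear cells, LPS-stimulated, were dosed with chemical and read 24 h later. CD40 levels were measured by ELISA and fitted bidirectionally against DMSO as negative control and baseline.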

Read-out in assay [16]: E-selectin (Homo sapiens) (UniProt P16581)
The assay is described as follows: BSK_LPS_Eselectin: BioMAP Diversity Plus: LPS Assay for Eselectin Biomarker Activity (AID 2283077). Conditions: primary human HUVEC with PBMC; actives raise or lower the signal. The method in brief:
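Human umbilical vein endothelial cells co-cultured with peripheral blood mononuclear cells under LPS stimulation; E-selectin measured by ELISA 24 h after chemical dosing. Activity fitted bidirectionally against DMSO as negative control and baseline.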

Read-out in assay [17]: Interleukin-8 (IL8), CXCL8 (gene 3576)
The experiment in a line: BSK_LPS_IL8: BioMAP Diversity Plus: LPS Assay for Interleukin-8 (IL8) Biomarker Activity (AID 2283078). Conditions: primary human HUVEC with PBMC; actives raise or lower the signal. The method in brief: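 Human umbilical vein endothelial cells co-cultured with PBMC were stimulated with LPS; IL-8 levels were measured by ELISA 24 h after chemical dosing. Activity was fitted bidirectionally against DMSO as negative control and baseline.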

Assay [18] in a line: BSK_LPS_SRB: Viability Assessment in the BioMAP Diversity Plus: LPS Assay (AID 2283079).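 Also: total protein by sulforhodamine B absorbance as a cytotoxicity measure; measured one day after compound addition; fitted in both directions against DMSO so loss or gain of signal counts.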 Particulars: primary human HUVEC with PBMC. The method in brief: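 Human umbilical vein endothelial cells co-cultured with PBMC (LPS system) were dosed for 24 h. Total protein was stained with 0.1% sulforhodamine B after 10% TCA fixation, read at 560 nm, and fitted bidirectionally against DMSO baseline.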

Read-out in assay [19]: Interleukin-1 alpha (IL1a), IL1A (gene 3552)
The assay is described as follows: BSK_LPS_IL1a: BioMAP Diversity Plus: LPS Assay for Interleukin-1 alpha (IL1a) Biomarker Activity (AID 2283080). Conditions: primary human HUVEC with PBMC; actives raise or lower the signal. In outline: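 Human umbilical vein endothelial cells co-cultured with peripheral blood mononuclear cells were LPS-stimulated and exposed to test chemicals for 24 h. IL-1 alpha was quantified by ELISA, with bidirectional curve fitting against DMSO as the negative control and baseline.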

Read-out in assay [20]: Monocyte Chemoattractant Protein-1 (MCP1), CCL2 (gene 6347)
The experiment in a line: BSK_LPS_MCP1: BioMAP Diversity Plus: LPS Assay for Monocyte Chemoattractant Protein-1 (MCP1) Biomarker Activity (AID 2283081). Conditions: primary human HUVEC with PBMC; actives raise or lower the signal. The method in brief: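 HUVEC plus PBMC co-culture (human primary cells, LPS system) exposed to test chemical for 24 h; MCP-1 measured by ELISA. Bidirectional curve fitting against DMSO baseline; parallel SRB total-protein staining flags overt cytotoxicity.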

Each structure is given as a SMILES string. Several values for one entry are separate records, joined by “and”; a condition that tells them apart may be missing. Identical values can stand only once. A structure can be active in one record and inactive in another. Activity calls are given as the source filed them. The calls were made as follows: active = hit-call score of the fitted dose curve at least 0.9, where 1 is the maximum; inactive = score below 0.9.

E-selectin (Homo sapiens), sequence (P16581 whole entry, looked up): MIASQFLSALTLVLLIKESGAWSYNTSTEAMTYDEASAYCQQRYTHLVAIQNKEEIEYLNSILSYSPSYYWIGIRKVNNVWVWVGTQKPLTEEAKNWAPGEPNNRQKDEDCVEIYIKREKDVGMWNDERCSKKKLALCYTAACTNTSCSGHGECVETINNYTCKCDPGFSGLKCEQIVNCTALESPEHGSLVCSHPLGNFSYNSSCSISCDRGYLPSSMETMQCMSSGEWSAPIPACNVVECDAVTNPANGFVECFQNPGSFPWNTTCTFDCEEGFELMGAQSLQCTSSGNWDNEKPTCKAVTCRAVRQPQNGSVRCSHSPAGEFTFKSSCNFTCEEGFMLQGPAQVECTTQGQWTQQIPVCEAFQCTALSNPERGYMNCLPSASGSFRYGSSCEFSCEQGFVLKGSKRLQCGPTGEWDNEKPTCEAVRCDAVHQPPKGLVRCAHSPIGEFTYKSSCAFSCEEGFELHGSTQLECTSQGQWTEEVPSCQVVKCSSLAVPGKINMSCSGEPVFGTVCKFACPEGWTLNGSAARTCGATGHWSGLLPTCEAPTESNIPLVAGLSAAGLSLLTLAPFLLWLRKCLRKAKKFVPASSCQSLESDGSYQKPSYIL

For the molecule `COc1ccc(-n2nc(C(F)F)cc2-c2ccc(S(C)=O)cc2)cc1` (stereo not drawn), the outcome in assay [1], in [2], in assay [3], in [4], in assay [5] and in [6] was inactive. The result in assay [7], in assay [8], in assay [9], in [10], in assay [11] and in assay [12] was inactive. Further, the outcome in assay [13], in assay [14], in [16], in assay [17], in [18] and in assay [20] was inactive. Further, the figures for the AC50 in assay [15] and in assay [19] were 1.7 µM (active) and 4.92 µM (active), respectively.

Consider `O=C(NS(=O)(=O)/C=C/c1ccccc1)c1ccc(F)cc1Cl`, for which the outcome in [1], in assay [2], in assay [3], in assay [4], in assay [5] and in assay [6] was inactive. In addition, the outcome in assay [7], in [8], in assay [9], in [11], in assay [12] and in [13] was inactive. Also, the result in [14], in [15], in [16], in assay [17], in [18] and in assay [19] was inactive. Also, in assay [20], the result was inactive. For the same molecule, the AC50 in assay [10] is 20 µM (active).

`Cn1cnc([N+](=O)[O-])c1Sc1ncnc2nc[nH]c12`: the outcome in assay [1], in [2], in assay [3], in [4], in [5] and in assay [6] was inactive. Also, the result in [7], in assay [8], in [9], in [10], in [11] and in assay [12] was inactive. Also, the result in assay [13], in assay [14], in [15], in assay [16], in [17] and in assay [18] was inactive. Further, the outcome in [19] and in assay [20] was inactive. Moreover, the AC50 in assay [4] is 12.6 µM (active) and 16 µM (active); in assay [5] it was 11.7 µM (active); in assay [15], 26.9 µM (active) and 4.17 µM (active).

With `CN(C)c1ccc(N=NS(=O)(=O)O)cc1`, the outcome in assay [1], in assay [2], in [3], in assay [5], in assay [6] and in [7] was inactive. For the same molecule, the result in [8], in assay [9], in [10], in assay [11], in [12] and in assay [13] was inactive. Further, the result in [14], in assay [15], in assay [16], in [17], in assay [18] and in assay [19] was inactive. Further, the outcome in [20] was inactive. Further, the AC50 in assay [4] was 3.79 µM (active).

For the molecule `CC[C@H]1OC(=O)[C@H](C)[C@@H](O[C@H]2C[C@@](C)(OC)[C@@H](O)[C@H](C)O2)[C@H](C)[C@@H](O[C@@H]2O[C@H](C)C[C@H](N(C)C)[C@H]2O)[C@](C)(O)C[C@@H](C)C(=O)[C@H](C)[C@@H](O)[C@]1(C)O`, the outcome in assay [1], in assay [2], in [3], in assay [4], in assay [5] and in assay [6] was inactive. For the same molecule, the outcome in [7], in [8], in assay [9], in [10], in assay [11] and in [12] was inactive. The result in [13], in [14], in assay [15], in assay [16], in assay [17] and in [18] was inactive. Further, the result in [19] and in assay [20] was inactive.

Take `Nc1cccc(N)c1`: the result in assay [1], in assay [2], in assay [3], in [4], in [5] and in [6] was inactive. The outcome in [7], in assay [8], in assay [9], in assay [10], in [11] and in [12] was inactive. The outcome in assay [13], in assay [14], in [15], in [16], in assay [17] and in assay [18] was inactive. Moreover, the result in assay [19] and in assay [20] was inactive.

One may read the AC50 as the concentration giving half of the maximal activity seen.

Source of the values: PubChem BioAssay (EPA / NIEHS).
